High-throughput results (PubChem)
Statin myotox sup – protects C2C12 myotubes from simvastatin toxicity; ATP luminescence, 48 h; scaled: DMSO 0, geranylgeraniol control 100; rescue of ATP level, % at 7.49 µM; 330,000 compounds, 0.78% hits; AID 602340;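 active means mean ATP rescue above about 67%, or every replicate alone reaching that limit, limit read from the data, passing the limit was not always enough; inconclusive means no clear call, values can overlap the other calls; inactive means mean under the limit and some replicate under it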;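 further: myotubes were challenged with 10 µM simvastatin during compound exposure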
MITF act – MITF TRPM1 promoter activation in melanoma cells; SK-MEL-5 TRPM1-promoter luciferase, 24 h; % of positive control, neutral wells = 0; activation, % at 12.5 µM; 300,000 compounds, 0.75% hits;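 active means mean activation of at least 80% with every replicate also reaching 80%; inconclusive means mean reaches 80% but some replicate falls short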;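 further: 0% = neutral control wells and 100% = parthenolide positive control wells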
Wnt bcat act – activates Wnt/beta-catenin signaling in a reporter cell assay; activator, plate reader; activation, % at 9.35 µM; 300,000 compounds, 1.2% hits; AID 743398; in the data active means activation above about 30%, passing the limit was not always enough; inconclusive means no clear call, values can overlap the other calls;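 further: 0% = neutral control wells and 100% = positive control wells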
GAA850 FXN act – increases GAA850 frataxin promoter reporter activity. 360,000 compounds, 0.56% hits. HEK293 lucGAA850 FXN promoter luciferase reporter, 24 h; percent of 10 µM SAHA response. AID 540364. activation, % at 6 µM;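 active means activation above the average of all compounds screened plus 3 SD, cutoff fixed separately per campaign, cut at about 7.5% in these data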;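 further: 0% = DMSO wells and 100% = 10 µM SAHA wells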
esBAF inh – SWI/SNF esBAF complex inhibition. mouse ES cells, Bmi1-luciferase knock-in reporter, 24 h; 100% = twice the neutral-well signal. reporter increase, % at 12.5 µM. 350,000 compounds, 2% hits; in the data active means activation above about 40%; inconclusive means no clear call, values can overlap the other calls;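 further: 0% = median of the plate's neutral control wells and 100% = double that signal; a rise in the Bmi1 reporter signal indicates esBAF inhibition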
* hit, by the source's call; ? = inconclusive; nt = not tested or not shown. Most compounds without a hit are left out; they make up all but 3.3% or so of the library.

SMILES	Statin myotox sup	MITF act	Wnt bcat act	GAA850 FXN act	esBAF inh
C[C@H]1CN([C@@H](C)CO)C(=O)c2cc(C3=CCCC3)cnc2O[C@H]1CN(C)C(=O)C1CC1	3	nt	nt	nt	nt
Cc1ccnc(NC(=O)c2oc3ccccc3c2C)c1	-2	6	-5	3	-12
CC(C)(C)c1ccc(C(=O)Nc2ccc(Cl)cc2)cc1	nt	99*	15	7	nt
COc1ccncc1-c1ccc(C2=CC(=O)CC(C)(C)C2=O)cc1	-9	nt	1	2	65*
O=C(NC(=S)Nc1ccccc1F)c1ccc(Br)o1	3	34	0	3	49*
O=C(Nc1ccc(N2CCCC2)cc1)c1cc2ccccc2o1	6	28	2	5	43*
Cc1cc(C(=O)CSc2n[nH]c(N)n2)c(C)n1-c1ccc(F)cc1	-7	50	28	2	31
Nc1nc2ccc(-c3nc4ccccc4o3)cc2s1	75*	11	nt	6	2
O=C(C[C@H]1CC[C@@H](NC(=O)CN2CCOCC2)[C@@H](CO)O1)NCc1cccc(F)c1	32	nt	nt	nt	2
CCOC(=O)C1=C(C)NC(=S)N(C=O)C1c1ccccc1 (configuration not stated)	nt	-8	-7	0	nt
CC(C)Oc1ccc(C(=O)NC2=NCCS2)cc1	nt	26	-1	3	nt
CCc1ccc2c(c1)C(=O)c1ccccc1C2=O	nt	35	74*	8	nt
Cn1c(CNc2ccccc2O)nc2ccccc21	29	-6	-9	3	48*
COC(=O)c1cccc(C(=O)Nc2cnc3ccccc3c2)n1	-4	18	nt	-1	59*
c1ccc(-n2nnnc2-n2nnc3ccccc32)cc1	26	-8	0	-1	-3
C[C@@H]1CN([C@H](C)CO)C(=O)c2cc(NC(=O)CCC(F)(F)F)ccc2O[C@@H](C)CCCCO[C@H]1CN(C)C(=O)c1ccccc1	nt	nt	nt	nt	-1
Cc1cccc(NC(=O)CCNC(=O)c2ccc(Br)cc2)c1	4	64	11	1	54*
C[C@@H]1CCCCO[C@H](CN(C)S(=O)(=O)c2cccs2)[C@@H](C)CN([C@@H](C)CO)C(=O)c2cc(NC(=O)CCCN(C)C)ccc2O1	nt	nt	nt	nt	2
COC(=O)c1ccc(/C=N/Nc2nc(C)c(C)s2)cc1	nt	nt	34*	2	nt
Cc1ccc(S(=O)(=O)Nc2ccc3c(c2)C(=O)N([C@H](C)CO)C[C@H](C)[C@@H](CN(C)C(=O)C2CCCCC2)OCCCC[C@@H](C)O3)cc1	nt	nt	nt	nt	-1
COc1cccc(C#Cc2cnc3c(c2)C(=O)N([C@H](C)CO)C[C@H](C)[C@@H](CN(C)C(C)=O)O3)c1	-1	nt	nt	nt	3
C[C@H](CO)N1C[C@H](C)[C@@H](CN(C)Cc2ccc(Cl)c(Cl)c2)Oc2ccc(NC(=O)Cc3cn(C)c4ccccc34)cc2CC1=O	127*	nt	nt	nt	2
CN(C)C(=O)C[C@@H]1CC[C@H]2[C@@H](COC[C@H](O)CN2C(=O)C2CCCC2)O1	9	nt	nt	nt	-5
Cc1nc(C)c(-c2csc(Nc3ccc(Cl)cn3)n2)s1	-32	nt	0	0	60*
CCC(=O)N[C@@H]1C=C[C@@H](CC(=O)NCc2ccc(OC)cc2)O[C@H]1CO	-1	nt	nt	nt	-1
SMILES	Statin myotox sup	MITF act	Wnt bcat act	GAA850 FXN act	esBAF inh
CC(C)CC#Cc1ccc2c(c1)O[C@@H](CN(C)C(=O)Nc1ccccc1F)[C@H](C)CN([C@@H](C)CO)S2(=O)=O	-20	nt	nt	nt	-2
Cc1ccc(S(=O)(=O)N(C)C[C@@H]2Oc3ccc(N(C)C)cc3C(=O)N([C@H](C)CO)C[C@H]2C)cc1	-2	nt	nt	nt	-6
O=C(O)CSc1nc2c(c(=O)[nH]1)CCCC2	nt	-16	nt	1	nt
Cc1cc(C)n2ncc(C(=O)NCc3ccc(Cl)cc3)c2n1	12	0	0	4	-2
O=C1NC2(C=Cc3c(ccc4ccccc34)O2)Oc2ccccc21 (configuration not stated)	16	21	0	8.6*	4
O=C(Nc1ccccc1)C1=C[C@H](c2ccc3c(c2)OCO3)C[C@H](OCCCCO)O1	19	30	10	4	48*
